Measurements reported in PubChem BioAssay (EPA / NIEHS).
Several values for one entry are separate records, joined by “and”; a condition that tells them apart may be missing. Equal values may be shown once. Records with an inconclusive call do not appear. Some structures have more than one record in an assay (separate samples or runs), and their calls can disagree. Activity calls are given as the source filed them. Rule for the calls: active = hit-call score of the fitted dose curve at least 0.9, where 1 is the maximum; inconclusive = response in the unintended direction; inactive = score below 0.9.

Key:
[1] = ACEA_AR_agonist_AUC_viability: ACEA Biosciences xCELLigence Real-Time Cell Analysis on Androgen Receptor Agonism for Viability (AID 2283775);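 for AC50: viability read 80 hours after compound addition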
Summary of the method: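 Viability endpoint from xCELLigence impedance in 22Rv1 prostate cells at 80 h. Eight-point series, 100 uM maximum final.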

[2] = ACEA_AR_antagonist_AUC_viability: ACEA Biosciences xCELLigence Real-Time Cell Analysis on Androgen Receptor Antagonism for Viability (AID 2283776);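 note: area under impedance growth curve at 80 h after dosing as viability; hits lower the growth signal relative to DMSO meaning cytotoxicity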
Summary of the method: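 22Rv1 human prostate cancer cells were seeded on electrode plates, monitored overnight, then exposed to eight 1:4 dilutions from 100 uM final. Impedance-based growth kinetics at 80 h gave an AUC viability endpoint normalized to DMSO.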

[3] = ACEA_ER_AUC_viability: ACEA Biosciences xCELLigence Real-Time Cell Analysis on Estrogen Receptor Agonism for Viability (AID 2283782);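 note: hit means loss of impedance signal meaning reduced cell growth or viability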
Summary of the method: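 Viability endpoint: reduced impedance area under the curve relative to DMSO, recorded by real-time electrode sensing over ~80 h of continuous exposure. Duplicate plates of T47D in hormone-depleted medium; eight concentrations, 1:4 dilutions, 100 uM maximum.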

[4] = test system: chicken Androgen Receptor (AR), gene 422165; assay: ATG_chAR_XSP1: Attagene TRANS-FACTORIAL Multi-Species (XSP1) HepG2 Assay for chicken Androgen Receptor (AR) (AID 2283768)
Summary of the method: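 Reporter mRNA read by RT-PCR with fluorescent labelling and capillary electrophoresis 24 h after chemical dosing of transiently transfected HepG2 cells. Chicken AR-Gal4 chimera, partially stimulated with 3 nM 6-alpha-fluorotestosterone; activity fitted upward relative to DMSO.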

[5] = test system: zebrafish Androgen Receptor (AR), gene 100005148; assay: ATG_zfAR_XSP1: Attagene TRANS-FACTORIAL Multi-Species (XSP1) HepG2 Assay for zebrafish Androgen Receptor (AR) (AID 2283771)
Summary of the method: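 Gain-of-signal versus DMSO was measured as reporter transcripts quantified by RT-PCR, fluorescent labelling and capillary electrophoresis after 24 h chemical exposure. The cells were HepG2 expressing a chimeric zebrafish AR-GAL4, co-stimulated with 3 nM 6-alpha-fluorotestosterone.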

[6] = biological target: zebrafish Estrogen Receptor (ESR1), esr1 (gene 259252) (UniProt P57717); assay: ATG_zfER1_XSP1: Attagene TRANS-FACTORIAL Multi-Species (XSP1) HepG2 Assay for zebrafish Estrogen Receptor (ESR1) (AID 2283772)
zebrafish Estrogen Receptor (ESR1), esr1 (gene 259252), sequence (P57717 whole entry, looked up, the tested form may be a part): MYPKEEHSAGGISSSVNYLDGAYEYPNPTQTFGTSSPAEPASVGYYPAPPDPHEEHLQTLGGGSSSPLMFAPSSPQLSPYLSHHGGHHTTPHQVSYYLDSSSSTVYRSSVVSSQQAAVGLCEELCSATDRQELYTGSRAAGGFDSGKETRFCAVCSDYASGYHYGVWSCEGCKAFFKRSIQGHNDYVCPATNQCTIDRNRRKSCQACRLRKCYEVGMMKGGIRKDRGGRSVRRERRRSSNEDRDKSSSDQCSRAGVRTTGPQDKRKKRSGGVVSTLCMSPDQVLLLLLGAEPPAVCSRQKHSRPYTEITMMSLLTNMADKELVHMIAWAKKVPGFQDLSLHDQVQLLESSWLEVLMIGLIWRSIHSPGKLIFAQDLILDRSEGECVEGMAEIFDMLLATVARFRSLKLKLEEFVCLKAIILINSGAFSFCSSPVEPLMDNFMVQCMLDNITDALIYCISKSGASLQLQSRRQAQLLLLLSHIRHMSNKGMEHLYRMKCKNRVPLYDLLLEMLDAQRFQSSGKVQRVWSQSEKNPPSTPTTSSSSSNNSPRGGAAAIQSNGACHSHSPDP
Summary of the method: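 HepG2 cells were transiently transfected with multiplexed GAL4-UAS reporter units driven by chimeric NR-GAL4 proteins, dosed for 24 h with 3 nM 6-alpha-fluorotestosterone present, and reporter mRNA quantified by RT-PCR and capillary electrophoresis versus DMSO.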

[7] = test system: zebrafish Estrogen Receptor (ESR2B), gene 317733; assay: ATG_zfER2b_XSP1: Attagene TRANS-FACTORIAL Multi-Species (XSP1) HepG2 Assay for zebrafish Estrogen Receptor (ESR2B) (AID 2283773)
Summary of the method: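 Medium contained 3 nM 6-alpha-fluorotestosterone. Reporter mRNA induction by exogenous zebrafish ER2b-Gal4 chimera was read 24 h post-dose in transiently transfected HepG2 cells, using RT-PCR, fluorescent labelling, HpaI digestion and capillary electrophoresis.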

[8] = test system: frog Estrogen Receptor (ESR2), gene 100174814; assay: ATG_frER2_XSP1: Attagene TRANS-FACTORIAL Multi-Species (XSP1) HepG2 Assay for frog Estrogen Receptor (ESR2) (AID 2283774)
Summary of the method: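 Reporter mRNA from a multiplexed TRANS system, measured by RT-PCR with fluorescent labelling and capillary electrophoresis, 24 hours after chemical exposure. Human HepG2 liver cells carried exogenous frog ER-Gal4 chimera; medium included 3 nM 6-alpha-fluorotestosterone; increases versus DMSO analysed.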

[9] = test system: frog Estrogen Receptor (ESR1), gene 398734; assay: ATG_frER1_XSP1: Attagene TRANS-FACTORIAL Multi-Species (XSP1) HepG2 Assay for frog Estrogen Receptor (ESR1) (AID 2283777)
Summary of the method: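 HepG2 cells transiently transfected with GAL4-UAS reporter units and frog ER–Gal4 chimera were dosed for 24 h with 3 nM 6-alpha-fluorotestosterone present. Reporter mRNA was measured by RT-PCR and capillary electrophoresis; gain of signal fitted versus DMSO.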

[10] = test system: zebrafish Estrogen Receptor (ESR2A), gene 317734; assay: ATG_zfER2a_XSP1: Attagene TRANS-FACTORIAL Multi-Species (XSP1) HepG2 Assay for zebrafish Estrogen Receptor (ESR2A) (AID 2283778)
Summary of the method: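 Reporter transcripts were quantified by RT-PCR, 6-FAM labelling, HpaI digestion and capillary electrophoresis after 24 h dosing. The cells were HepG2 transiently carrying a zebrafish ER2a–Gal4 construct plus multiplexed UAS reporters; medium contained 3 nM 6-alpha-fluorotestosterone.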

[11] = biological target: chicken Estrogen Receptor (ESR1), ESR1 (gene 396099) (UniProt P06212); assay: ATG_chERa_XSP1: Attagene TRANS-FACTORIAL Multi-Species (XSP1) HepG2 Assay for chicken Estrogen Receptor (ESR1) (AID 2283779)
chicken Estrogen Receptor (ESR1), ESR1 (gene 396099), sequence (P06212 whole entry, looked up, the tested form may be a part): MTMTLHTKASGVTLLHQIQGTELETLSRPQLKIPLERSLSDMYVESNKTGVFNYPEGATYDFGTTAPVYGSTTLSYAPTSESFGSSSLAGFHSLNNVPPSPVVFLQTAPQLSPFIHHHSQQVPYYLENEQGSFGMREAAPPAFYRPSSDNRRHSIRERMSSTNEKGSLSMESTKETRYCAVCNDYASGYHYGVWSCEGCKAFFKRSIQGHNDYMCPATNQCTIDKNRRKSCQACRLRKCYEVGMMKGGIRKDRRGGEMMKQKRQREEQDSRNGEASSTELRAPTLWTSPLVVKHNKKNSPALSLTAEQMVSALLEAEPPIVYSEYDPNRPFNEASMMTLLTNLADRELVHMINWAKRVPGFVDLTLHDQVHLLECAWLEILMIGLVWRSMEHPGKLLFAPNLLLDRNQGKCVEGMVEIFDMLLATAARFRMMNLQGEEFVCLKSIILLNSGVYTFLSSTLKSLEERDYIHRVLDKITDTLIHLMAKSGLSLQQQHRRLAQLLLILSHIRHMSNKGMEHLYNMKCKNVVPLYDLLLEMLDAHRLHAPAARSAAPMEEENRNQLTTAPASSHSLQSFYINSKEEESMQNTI
Summary of the method: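 Trans-activation of an exogenous chicken ERα–Gal4 chimera read as reporter transcript (RT-PCR, fluorescent labeling, capillary electrophoresis) after 24 h compound exposure of transfected HepG2; medium held 3 nM 6-alpha-fluorotestosterone. Positive-direction fit against DMSO.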

[12] = biological target: Estrogen receptor (Homo sapiens) (UniProt P03372); assay: ATG_hERa_XSP1: Attagene TRANS-FACTORIAL Multi-Species (XSP1) HepG2 Assay for human Estrogen Receptor (ESR1) (AID 2283780)
Estrogen receptor (Homo sapiens), sequence (P03372 whole entry, looked up, the tested form may be a part): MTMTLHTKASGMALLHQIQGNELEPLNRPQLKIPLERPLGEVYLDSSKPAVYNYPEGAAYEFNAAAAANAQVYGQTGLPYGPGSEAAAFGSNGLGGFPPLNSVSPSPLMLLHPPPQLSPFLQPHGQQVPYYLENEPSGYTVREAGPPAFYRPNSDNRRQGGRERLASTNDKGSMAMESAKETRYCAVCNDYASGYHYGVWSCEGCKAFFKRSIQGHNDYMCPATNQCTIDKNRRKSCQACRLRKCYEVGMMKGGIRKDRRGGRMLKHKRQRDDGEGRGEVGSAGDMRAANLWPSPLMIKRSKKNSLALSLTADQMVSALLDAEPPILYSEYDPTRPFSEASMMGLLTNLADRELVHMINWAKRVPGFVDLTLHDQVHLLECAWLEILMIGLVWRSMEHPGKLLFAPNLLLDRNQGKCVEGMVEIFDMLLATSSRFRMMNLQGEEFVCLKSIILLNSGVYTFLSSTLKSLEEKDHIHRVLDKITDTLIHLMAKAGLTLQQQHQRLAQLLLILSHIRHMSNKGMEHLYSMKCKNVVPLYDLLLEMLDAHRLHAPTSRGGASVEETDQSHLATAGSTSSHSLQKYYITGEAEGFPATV
Summary of the method: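 Reporter transcripts from multiplexed GAL4-UAS units driven by NR-Gal4 chimeras in transiently transfected HepG2 were measured by RT-PCR with capillary electrophoresis 24 h post-dose, with 3 nM 6-alpha-fluorotestosterone present; gain-of-signal relative to DMSO.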

[13] = test system: turtle Estrogen Receptor (ESR1), gene 101933533; assay: ATG_trERa_XSP1: Attagene TRANS-FACTORIAL Multi-Species (XSP1) HepG2 Assay for turtle Estrogen Receptor (ESR1) (AID 2283781)
Summary of the method: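 Transactivation measured 24 h post-dose as reporter mRNA (RT-PCR, fluorescent capillary electrophoresis) from an NR-Gal4 turtle ER construct in HepG2. Medium included 3 nM 6-alpha-fluorotestosterone; increase over DMSO fitted.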

[14] = biological target: AR (gene 367) (UniProt P10275); assay: ACEA_AR_agonist_80hr: ACEA Biosciences xCELLigence Real-Time Cell Analysis on Androgen Receptor Agonism for Proliferation (AID 2283783);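 note: hits increase impedance growth signal above DMSO baseline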
AR (gene 367), sequence (P10275 whole entry, looked up): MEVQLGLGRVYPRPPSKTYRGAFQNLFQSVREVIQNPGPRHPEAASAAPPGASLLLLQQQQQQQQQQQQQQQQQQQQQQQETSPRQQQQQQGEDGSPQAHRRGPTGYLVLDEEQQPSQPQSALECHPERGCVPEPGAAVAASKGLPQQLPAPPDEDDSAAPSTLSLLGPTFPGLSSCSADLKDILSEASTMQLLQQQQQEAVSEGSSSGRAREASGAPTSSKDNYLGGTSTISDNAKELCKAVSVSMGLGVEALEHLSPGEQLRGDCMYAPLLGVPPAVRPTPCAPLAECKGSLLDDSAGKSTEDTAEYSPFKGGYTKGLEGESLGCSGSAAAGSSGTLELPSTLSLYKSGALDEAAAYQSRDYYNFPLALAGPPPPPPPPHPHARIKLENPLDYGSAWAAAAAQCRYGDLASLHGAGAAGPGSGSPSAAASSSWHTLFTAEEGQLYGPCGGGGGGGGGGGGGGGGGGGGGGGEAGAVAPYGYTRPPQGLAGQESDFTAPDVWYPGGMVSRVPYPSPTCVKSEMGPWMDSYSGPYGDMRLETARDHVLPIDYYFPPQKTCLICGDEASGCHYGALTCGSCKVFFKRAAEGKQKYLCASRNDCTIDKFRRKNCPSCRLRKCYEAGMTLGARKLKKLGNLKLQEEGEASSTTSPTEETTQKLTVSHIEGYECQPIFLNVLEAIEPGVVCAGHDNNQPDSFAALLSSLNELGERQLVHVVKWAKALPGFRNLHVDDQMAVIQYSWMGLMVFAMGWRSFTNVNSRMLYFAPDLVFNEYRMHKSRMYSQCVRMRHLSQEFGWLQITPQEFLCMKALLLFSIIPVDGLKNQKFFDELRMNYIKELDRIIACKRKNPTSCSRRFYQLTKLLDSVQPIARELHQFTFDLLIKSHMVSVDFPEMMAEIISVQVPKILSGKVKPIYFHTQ
Summary of the method: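 Eight concentrations, 1:4 serial dilution from a 100 uM final top, in biological duplicate. Impedance-based real-time growth of 22Rv1 cells after overnight baseline, recorded hourly and read at 80 hours. Controls: testosterone, MG132, assay media.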

[15] = biological target: AR (gene 367) (UniProt P10275); assay: ACEA_AR_antagonist_80hr: ACEA Biosciences xCELLigence Real-Time Cell Analysis on Androgen Receptor Antagonism for Proliferation (AID 2283787);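 note: hits lower the impedance growth signal relative to DMSO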
Summary of the method: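 Impedance-based real-time growth of 22Rv1 prostate cells, read 80 h after dosing. Eight concentrations, 1:4 series, top 100 uM final (0.5% DMSO), n = 2; signal decrease scored against DMSO.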

[16] = biological target: Estrogen receptor beta (Homo sapiens) (UniProt Q92731); assay: ATG_hERb_XSP1: Attagene TRANS-FACTORIAL Multi-Species (XSP1) HepG2 Assay for human Estrogen Receptor (ESR2) (AID 2283788)
Estrogen receptor beta (Homo sapiens), sequence (Q92731 whole entry, looked up, the tested form may be a part): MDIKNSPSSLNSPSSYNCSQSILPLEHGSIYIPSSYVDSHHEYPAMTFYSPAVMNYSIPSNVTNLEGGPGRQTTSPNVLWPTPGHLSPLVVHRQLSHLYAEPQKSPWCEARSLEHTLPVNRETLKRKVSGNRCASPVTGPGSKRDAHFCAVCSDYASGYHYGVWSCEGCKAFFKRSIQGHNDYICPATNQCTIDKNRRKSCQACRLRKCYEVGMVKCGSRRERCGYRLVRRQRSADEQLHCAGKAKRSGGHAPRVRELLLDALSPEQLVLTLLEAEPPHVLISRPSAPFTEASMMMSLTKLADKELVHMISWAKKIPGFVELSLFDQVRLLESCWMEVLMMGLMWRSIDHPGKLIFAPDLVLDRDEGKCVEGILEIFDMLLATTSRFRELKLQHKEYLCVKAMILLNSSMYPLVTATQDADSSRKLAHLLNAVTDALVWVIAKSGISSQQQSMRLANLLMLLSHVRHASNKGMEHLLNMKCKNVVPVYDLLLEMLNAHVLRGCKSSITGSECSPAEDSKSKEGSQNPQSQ
Summary of the method: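 HepG2 cells transiently transfected with multiplexed GAL4-UAS reporter units carrying chimeric human ERβ-Gal4; 24 h compound exposure with 3 nM 6-alpha-fluorotestosterone present. Reporter mRNA quantified by RT-PCR, FAM labelling and capillary electrophoresis; gain-of-signal fitted versus DMSO.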

[17] = biological target: GAL4 Transcription Factor (Internal Marker), GAL4 (gene 855828) (UniProt P04386); assay: ATG_GAL4_XSP1: Attagene TRANS-FACTORIAL Multi-Species (XSP1) HepG2 Assay for GAL4 Transcription Factor (Internal Marker) (AID 2283789)
GAL4 Transcription Factor (Internal Marker), GAL4 (gene 855828), sequence (P04386 whole entry, looked up, the tested form may be a part): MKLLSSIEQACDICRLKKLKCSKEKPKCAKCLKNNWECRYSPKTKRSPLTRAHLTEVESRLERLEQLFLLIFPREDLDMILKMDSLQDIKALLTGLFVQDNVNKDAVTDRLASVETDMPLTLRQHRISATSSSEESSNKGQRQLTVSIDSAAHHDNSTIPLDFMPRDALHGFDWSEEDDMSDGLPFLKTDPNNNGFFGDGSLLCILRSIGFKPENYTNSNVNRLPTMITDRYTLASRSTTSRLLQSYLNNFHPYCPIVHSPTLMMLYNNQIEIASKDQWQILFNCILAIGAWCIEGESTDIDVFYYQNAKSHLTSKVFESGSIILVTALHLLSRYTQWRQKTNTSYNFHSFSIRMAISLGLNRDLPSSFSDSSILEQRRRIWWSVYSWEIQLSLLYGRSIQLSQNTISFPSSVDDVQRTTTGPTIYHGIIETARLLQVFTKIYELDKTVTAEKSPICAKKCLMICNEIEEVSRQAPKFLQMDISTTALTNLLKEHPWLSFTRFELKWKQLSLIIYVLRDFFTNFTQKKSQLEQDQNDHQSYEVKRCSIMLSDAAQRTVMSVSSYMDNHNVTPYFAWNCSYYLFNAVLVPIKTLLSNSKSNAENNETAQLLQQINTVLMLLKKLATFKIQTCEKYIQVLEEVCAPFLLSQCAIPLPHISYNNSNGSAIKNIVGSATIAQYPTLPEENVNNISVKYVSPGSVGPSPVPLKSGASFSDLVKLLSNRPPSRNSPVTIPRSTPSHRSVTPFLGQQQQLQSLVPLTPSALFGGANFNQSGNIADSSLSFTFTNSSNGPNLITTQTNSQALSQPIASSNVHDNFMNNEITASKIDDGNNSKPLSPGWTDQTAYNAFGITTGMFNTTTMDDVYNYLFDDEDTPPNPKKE
Summary of the method: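 This background-control endpoint measures GAL4-driven reporter mRNA via RT-PCR and capillary electrophoresis of labelled fragments. Transiently transfected HepG2 cells were treated 24 h, with 3 nM 6-alpha-fluorotestosterone included, and gain-of-signal was fitted against DMSO.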

[18] = ATG_M_06_XSP1: Attagene TRANS-FACTORIAL Multi-Species (XSP1) HepG2 Assay for M06 Transcription Factor (Internal Marker) (AID 2283790)
Summary of the method: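 This background-control readout tracks M06 reporter mRNA, measured by RT-PCR and capillary electrophoresis. HepG2 cells transiently carrying the GAL4-UAS reporter panel were dosed for 24 h with 3 nM 6-alpha-fluorotestosterone added for partial AR stimulation; increases were scored relative to DMSO.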

[19] = ATG_M_61_XSP1: Attagene TRANS-FACTORIAL Multi-Species (XSP1) HepG2 Assay for M61 Transcription Factor (Internal Marker) (AID 2283797)
Summary of the method: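 Background-control readout: reporter transcripts measured by RT-PCR and capillary electrophoresis 24 h after dosing transiently transfected HepG2 multi-reporter cells, with 3 nM 6-alpha-fluorotestosterone present. Fitted in the positive direction relative to DMSO.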

Measured: AC50

CC(C)(C)CC(C)(C)c1ccc(O)c(-n2nc3ccccc3n2)c1
active: [1] 90.1 µM | [2] 82.8 µM | [3] 21.6 µM

Cc1ccc(S(=O)(=O)O)c(C)c1
inactive: [1] | [2]

CCCCOCCO
inactive: [1] | [2]

COCC(C)O (stereo unspecified)
inactive: [1] | [2]

CC(=O)NC1(c2cccc(F)c2)CCN(CC[C@@]2(c3ccc(Cl)c(Cl)c3)CN(c3ccccc3)C(=O)CO2)CC1
active: [1] 41.5 µM | [2] 41.5 µM | [3] 11.8 µM

CCCCCCCCCCCCN1CCCC1=O
active: [1] 50 µM | [2] 75.5 µM

CCCCC(CC)COC(=O)CCCCC(=O)OCC(CC)CCCC (stereo unspecified)
inactive: [1] | [2]

ClC1=C(Cl)C(Cl)(Cl)C(Cl)=C1Cl
active: [1] 74.8 µM | [2] 68 µM | [3] 71.2 µM

NC(=O)N(O)[C@@H]1C=C[C@H](Oc2cccc(Oc3ccc(F)cc3)c2)C1
active: [1] 40.8 µM | [2] 25 µM | [3] 92.6 µM

COCC(C)OCC(C)O (stereo unspecified)
inactive: [1]

CCCOC(=O)c1ccc(O)cc1
inactive: [1] | [2]

CCCCCCCCOC(=O)CCCCCCCCC(=O)OCCCCCCCC
inactive: [1] | [2]

CCCCCCCCCCCCCC[N+](C)(C)C
active: [1] 4.73 µM | [2] 6.52 µM | [3] 15.9 µM and 6.59 µM

CCOC(=O)CC(O)(CC(=O)OCC)C(=O)OCC
inactive: [1] | [2]

COC(=O)CCCCC(=O)OC
inactive: [1] | [2]

c1ccc2c(c1)Cc1ccccc1-2
inactive: [1] | [2] | [3]

CCCCC(CC)COC(=O)CCCCC(=O)OCc1ccccc1 (stereo unspecified)
inactive: [1] | [2]

CC(C)CCCCCCOC(=O)CCCCC(=O)OCCCCCCC(C)C
inactive: [1] | [2]

CC[C@H](c1ccc(O)cc1)[C@@H](CC)c1ccc(O)cc1
inactive: [4] | [5] | [3] | [14] | [17] | [18] | [19]
active: [6] 0.000114 µM | [7] 0.0657 nM | [8] 0.000101 µM | [1] 10.7 µM | [2] 10.1 µM | [9] 0.0764 nM | [10] 0.0552 nM | [11] 0.0207 nM | [12] 0.0392 nM | [13] 0.0226 nM | [3] 83.3 µM | [15] 10.9 µM | [16] 0.0626 nM
